Measurements reported in PubChem BioAssay.
Calls of active or inactive are those of the source.

Legend:
[1] = system: Plasmodium falciparum Sir2 (PF13_0152, Sir2A); assay: Plasmodium falciparum Sir2A binding compounds – biochemical, small-molecule microarray, 635 nm fluorescence, primary screen (AID 1098); details: fluorescence 635 nm, higher = more signal;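 note: score merges spot fluorescence intensity with its signal-to-noise ratio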
[2] = probe aDKK1 binding to arrayed compounds – biochemical, biotinylated probe, 635/667 nm fluorescence, primary screen (AID 1099); details: small-molecule microarray, higher = more signal;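 note: score merges 667nm spot fluorescence with signal to noise across triplicate slides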
[3] = probe aCHRDL2 binding to arrayed compounds – biochemical, biotinylated probe, 635/667 nm fluorescence, primary screen (AID 1100); details: small-molecule microarray, higher = more signal
[4] = change in splice reporter luminescence, either direction, cell-based, HEK293, spliceosome inhibition project, primary screen (AID 1101); details: HEK293 splicing luciferase reporter, 24 h, higher = more signal, called active from +8 up or from −8 down;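 note: HEK293 cells carrying a splicing-competent luciferase reporter gene; test concentration not given here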
[5] = target: Fibroblast growth factor 10 (Homo sapiens) (UniProt O15520); assay: compounds binding fibroblast growth factor 10 – biochemical, small-molecule microarray, 635 nm fluorescence, primary screen (AID 1102); details: FGF10 binding, fluorescence 635 nm, higher = more signal
[6] = system: glycogen synthase kinase-3 (GSK3A per assay name; protocol says GSK3B); assay: compounds binding glycogen synthase kinase-3 – biochemical, small-molecule microarray, 635 nm fluorescence, GSK3A, primary screen (AID 1103); details: fluorescence 635 nm, higher = more signal; note: the record names both GSK3A and GSK3B
[7] = target: Epidermal growth factor receptor (Homo sapiens) (UniProt P00533); assay: compounds binding epidermal growth factor receptor – biochemical, small-molecule microarray, 635 nm fluorescence, primary screen (AID 1104); details: EGFR binding, higher = more signal;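 note: score merges 667 nm emission intensity with spot signal to noise over triplicate slides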
[8] = target: Follistatin-related protein 3 (Homo sapiens) (UniProt O95633); assay: compounds binding follistatin-related protein 3 – biochemical, small-molecule microarray, 635 nm fluorescence, primary screen (AID 1105); details: FSTL3 binding, higher = more signal;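 note: score merges emission near 667 nm and signal to noise per printed spot across three slides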
[9] = target: Dickkopf-related protein 1 (Homo sapiens) (UniProt O94907); assay: small molecules binding DKK1 protein – biochemical, small-molecule microarray, 635 nm fluorescence scan, primary screen (AID 1106); details: higher = more signal;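 note: score merges emission near 667 nm with signal to noise over three replicate slides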
[10] = system: Inhibin beta A chain (activin A); assay: small molecules binding activin A – biochemical, small-molecule microarray, 635 nm fluorescence scan, primary screen (AID 1107); details: INHBA, higher = more signal;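 note: mouse activin A protein probed at 4.33 µg/mL on printed slides; score merges bound-protein fluorescence near 667 nm with spot signal-to-noise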
[11] = system: Human papillomavirus type 1a protein E7 (residues 44-93); assay: small molecules binding HPV E7 44-93 – biochemical, small-molecule microarray, residues 44-93, 635 nm fluorescence, primary screen (AID 1108); details: fluorescence 635 nm, higher = more signal;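 note: E7 fragment applied at 1 µg/mL in TBST for 1 h at 4 C; score combines spot fluorescence with its signal to noise ratio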
[12] = hepatitis C replication reporter changes, two-sided – Huh7 cells, luciferase reporter, HCV replication inhibitor project, primary screen (AID 1109); details: Huh7 HCV replicon luciferase reporter, 48 h; higher = more signal;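 note: huh7 hepatoma cells harbouring a luciferase neomycin HCV replicon reporter; luciferase luminescence as measure of HCV replicon replication; test concentration not given here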
[13] = target: Left-right determination factor 2 (Homo sapiens) (UniProt O00292); assay: small molecules binding LEFTY2 protein – biochemical, small-molecule microarray, 635 nm fluorescence scan, primary screen (AID 1110); details: higher = more signal
[14] = target: Calmodulin-1 (Homo sapiens) (UniProt P0DP23); assay: small molecules binding calmodulin-1 with EGTA – biochemical, small-molecule microarray, Cy5-labelled CALM1, profiling panel (AID 1111); details: Cy5-CALM1 binding fluorescence, higher = more signal;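 note: labelled calmodulin applied in Tris saline Tween buffer holding calcium plus EGTA and DTT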
[15] = target: Calmodulin-1 (Homo sapiens) (UniProt P0DP23); assay: small molecules binding Ca-loaded calmodulin-1 – biochemical, small-molecule microarray, Cy5-labelled CALM1, plus calcium, artefact control for SMM control-protein annotation, profiling panel (AID 1112); details: Cy5-CALM1 binding fluorescence, higher = more signal;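 note: score merges spot fluorescence with signal to noise from triplicate slides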
[16] = probe aWnt5a binding to arrayed compounds – biochemical, biotinylated probe, 635/667 nm fluorescence, primary screen (AID 1113); details: small-molecule microarray, higher = more signal;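 note: score merges 667 nm fluorescence intensity with signal-to-noise per printed feature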
[17] = probe aShh binding to arrayed compounds – biochemical, biotinylated probe, 635/667 nm fluorescence, primary screen (AID 1114); details: small-molecule microarray, higher = more signal;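 note: probe is biotin-labelled aShh protein from a stem cell growth factor screen; measures binding of labelled protein to compounds printed on the slide; score merges feature fluorescence at 667 nm with signal-to-noise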
[18] = probe aNog binding to arrayed compounds – biochemical, biotinylated probe, 635/667 nm fluorescence, primary screen (AID 1115); details: small-molecule microarray, higher = more signal;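 note: probe is biotinylated aNog protein used at 0.15 µg/mL for 1 h at 4 C; z-score combines 667 nm fluorescence of each spot with its signal to noise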
[19] = target: Torsin-1A-interacting protein 1 (Homo sapiens) (UniProt Q5JTV8); assay: compound microarray binding of lysate hLAP1 – cell lysate, small-molecule microarray, COS7 lysate, 635/667 nm fluorescence, primary screen (AID 1116); details: 635 nm fluorescence, higher = more signal
[20] = target: Alpha-bungarotoxin (Bungarus multicinctus) (UniProt P60615); assay: compounds binding labelled alpha-BTX control protein – biochemical, small-molecule microarray, Alexa647 label, 635/667 nm fluorescence, artefact control for SMM control protein annotation, profiling panel (AID 1117); details: alpha-BTX-A647 binding fluorescence, higher = more signal
Sequence of Alpha-bungarotoxin (Bungarus multicinctus) (P60615 whole entry, looked up): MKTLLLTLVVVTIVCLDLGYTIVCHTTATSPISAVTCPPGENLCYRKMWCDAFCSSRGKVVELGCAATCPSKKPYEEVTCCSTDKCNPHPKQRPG

Sequence of Torsin-1A-interacting protein 1 (Homo sapiens) (Q5JTV8 whole entry, looked up): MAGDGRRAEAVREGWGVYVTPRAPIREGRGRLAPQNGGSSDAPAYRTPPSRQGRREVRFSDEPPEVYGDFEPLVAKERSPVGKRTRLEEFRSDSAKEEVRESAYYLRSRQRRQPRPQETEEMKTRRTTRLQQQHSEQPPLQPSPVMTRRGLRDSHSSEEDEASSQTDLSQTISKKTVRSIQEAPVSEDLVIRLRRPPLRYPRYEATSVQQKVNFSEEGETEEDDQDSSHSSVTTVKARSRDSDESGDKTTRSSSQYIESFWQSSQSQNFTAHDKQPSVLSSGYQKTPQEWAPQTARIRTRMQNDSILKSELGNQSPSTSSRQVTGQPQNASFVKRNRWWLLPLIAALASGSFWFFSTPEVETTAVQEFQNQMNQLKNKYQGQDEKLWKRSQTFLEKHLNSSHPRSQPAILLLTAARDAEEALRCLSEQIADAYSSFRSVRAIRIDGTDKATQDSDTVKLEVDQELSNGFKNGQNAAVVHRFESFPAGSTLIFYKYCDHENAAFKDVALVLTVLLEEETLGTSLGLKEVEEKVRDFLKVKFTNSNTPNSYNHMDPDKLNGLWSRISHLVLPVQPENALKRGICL
Sequence of Left-right determination factor 2 (Homo sapiens) (O00292 whole entry, looked up): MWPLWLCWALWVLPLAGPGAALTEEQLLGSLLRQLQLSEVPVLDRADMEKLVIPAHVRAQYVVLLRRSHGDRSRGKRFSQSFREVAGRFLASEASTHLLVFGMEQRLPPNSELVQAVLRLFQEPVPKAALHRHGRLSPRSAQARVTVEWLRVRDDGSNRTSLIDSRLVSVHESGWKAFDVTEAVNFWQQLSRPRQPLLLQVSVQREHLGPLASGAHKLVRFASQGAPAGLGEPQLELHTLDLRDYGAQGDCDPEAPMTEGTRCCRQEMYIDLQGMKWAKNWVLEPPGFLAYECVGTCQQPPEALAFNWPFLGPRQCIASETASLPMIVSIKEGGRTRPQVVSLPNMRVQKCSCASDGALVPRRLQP
Sequence of Epidermal growth factor receptor (Homo sapiens) (P00533 whole entry, looked up): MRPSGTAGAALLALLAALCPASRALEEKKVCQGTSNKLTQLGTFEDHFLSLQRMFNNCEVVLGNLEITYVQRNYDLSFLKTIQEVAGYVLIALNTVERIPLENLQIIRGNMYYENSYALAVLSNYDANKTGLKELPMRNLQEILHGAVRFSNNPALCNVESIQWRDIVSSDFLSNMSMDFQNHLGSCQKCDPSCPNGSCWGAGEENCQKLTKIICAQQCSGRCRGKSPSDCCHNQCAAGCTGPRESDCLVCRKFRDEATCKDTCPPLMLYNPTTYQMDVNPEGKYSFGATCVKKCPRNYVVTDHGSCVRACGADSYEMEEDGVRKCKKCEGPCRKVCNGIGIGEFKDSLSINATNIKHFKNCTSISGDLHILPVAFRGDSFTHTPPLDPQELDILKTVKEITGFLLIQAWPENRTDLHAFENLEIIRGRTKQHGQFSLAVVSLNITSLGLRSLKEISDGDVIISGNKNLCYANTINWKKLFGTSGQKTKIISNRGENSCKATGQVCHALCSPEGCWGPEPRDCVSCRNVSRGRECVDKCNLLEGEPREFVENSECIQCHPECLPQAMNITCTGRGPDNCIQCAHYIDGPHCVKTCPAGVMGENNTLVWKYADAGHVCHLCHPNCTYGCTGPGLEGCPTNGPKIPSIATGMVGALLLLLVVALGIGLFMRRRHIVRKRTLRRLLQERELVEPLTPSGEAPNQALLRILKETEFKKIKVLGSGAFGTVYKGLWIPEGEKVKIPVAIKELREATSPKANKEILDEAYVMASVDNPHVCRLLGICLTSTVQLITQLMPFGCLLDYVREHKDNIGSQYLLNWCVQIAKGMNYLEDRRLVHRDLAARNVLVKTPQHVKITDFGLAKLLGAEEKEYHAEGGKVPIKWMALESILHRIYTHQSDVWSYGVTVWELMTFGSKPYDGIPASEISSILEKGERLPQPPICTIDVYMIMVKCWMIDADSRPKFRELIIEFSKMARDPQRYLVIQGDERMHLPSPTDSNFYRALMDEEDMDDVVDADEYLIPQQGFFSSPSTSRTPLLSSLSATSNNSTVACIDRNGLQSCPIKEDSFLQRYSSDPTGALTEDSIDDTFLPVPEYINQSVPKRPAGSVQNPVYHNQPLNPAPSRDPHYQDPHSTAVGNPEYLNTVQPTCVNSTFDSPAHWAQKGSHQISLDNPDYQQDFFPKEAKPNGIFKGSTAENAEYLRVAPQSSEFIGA
Sequence of Fibroblast growth factor 10 (Homo sapiens) (O15520 whole entry, looked up): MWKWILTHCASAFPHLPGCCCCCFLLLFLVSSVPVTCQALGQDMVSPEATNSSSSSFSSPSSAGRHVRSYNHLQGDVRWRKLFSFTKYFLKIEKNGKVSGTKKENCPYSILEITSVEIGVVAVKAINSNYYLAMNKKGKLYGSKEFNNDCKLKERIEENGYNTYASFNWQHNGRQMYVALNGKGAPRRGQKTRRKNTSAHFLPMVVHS
Sequence of Follistatin-related protein 3 (Homo sapiens) (O95633 whole entry, looked up): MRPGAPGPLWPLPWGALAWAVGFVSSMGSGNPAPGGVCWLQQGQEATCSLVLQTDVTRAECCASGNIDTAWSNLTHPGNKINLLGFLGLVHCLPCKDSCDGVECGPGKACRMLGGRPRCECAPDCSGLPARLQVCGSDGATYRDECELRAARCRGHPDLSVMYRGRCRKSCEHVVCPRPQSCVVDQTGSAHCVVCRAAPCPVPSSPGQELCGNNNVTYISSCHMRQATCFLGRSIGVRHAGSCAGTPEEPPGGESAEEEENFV
Sequence of Dickkopf-related protein 1 (Homo sapiens) (O94907 whole entry, looked up): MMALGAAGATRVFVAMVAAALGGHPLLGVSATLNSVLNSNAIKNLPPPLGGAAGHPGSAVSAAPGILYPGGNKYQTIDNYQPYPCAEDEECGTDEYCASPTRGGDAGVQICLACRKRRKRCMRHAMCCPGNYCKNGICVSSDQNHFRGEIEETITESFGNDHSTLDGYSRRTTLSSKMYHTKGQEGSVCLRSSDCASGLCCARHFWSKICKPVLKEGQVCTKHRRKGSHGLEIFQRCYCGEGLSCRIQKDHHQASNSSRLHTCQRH

| Compound | composite z-score [1] | composite z-score [2] | composite z-score [3] | z-score [4] | composite z-score [5] | composite z-score [6] | composite z-score [7] | composite z-score [8] | composite z-score [9] | composite z-score [10] | composite z-score [11] | z-score [12] | composite z-score [13] | composite z-score [14] | composite z-score [15] | composite z-score [16] | composite z-score [17] | composite z-score [18] | composite z-score [19] | composite z-score [20] |
| --- | --- | --- | --- | --- | --- | --- | --- | --- | --- | --- | --- | --- | --- | --- | --- | --- | --- | --- | --- | --- |
| COCCOC(=O)N1C(=O)[C@@]2(c3cc(C#Cc4ccc(OC)cc4)ccc31)[C@H](C(=O)N1CCN(c3ncccn3)CC1)[C@H]1C(=O)O[C@H](c3ccccc3)[C@H](c3ccccc3)N1[C@@H]2c1ccccc1OCCO | 0.625 | -0.0221 | 0.221 | -0.562 (inactive) | 0.343 | -0.142 | 0.139 | -0.181 | -0.163 | 0.443 | 1.23 | -0.509 | 0.0641 | 0.551 | 0.858 | -0.131 | -0.0011 | 0.187 | 0.931 | 1 |
| COc1ccccc1CN1C(=O)c2ccccc2[C@](Cc2ccccc2I)(C(=O)NC(C)C)[C@@H]1c1ccc(CO)cc1 | 0.672 | -0.132 | -0.0563 | -0.691 (inactive) | 1.32 | 1.3 | 0.457 | 1.28 | 0.312 | -0.0084 | 1.46 | -2.22 | 0.242 | 0.704 | 0.0649 | -0.0455 | 0.131 | -0.402 | 0.855 | 1.41 |
| CCOC(=O)C[C@H]1[C@H](OC(=O)c2ccc(C(=O)c3ccccc3)cc2)[C@@H](NC(=O)c2ccc3ccccc3c2)c2cc(OCCCO)ccc2N1C(=O)c1ccccc1 | 0.422 | 0.489 | 0.17 | -0.072 (inactive) | 0.734 | 0.993 | 0.0993 | 0.786 | 0.105 | 0.007 | 0.974 | -0.617 | 0.317 | 0.988 | 0.602 | -0.0346 | 0.0684 | 0.612 | 0.602 | 1.04 |
| COC(=O)Cn1c(C(=O)N2CCCC2)cc2c1C[C@H]1CN(C(=O)c3ccccc3)[C@@](Cc3ccc(F)cc3)(C(=O)OC)[C@@H]21 | 0.643 | 0.222 | -0.0982 | -1.13 (inactive) | -0.134 | -0.576 | 0.588 | 0.412 | -0.181 | 0.675 | -0.137 | -1.32 | -0.0715 | 1.15 | 0.153 | -0.0405 | -0.0738 | -0.298 | 0.943 | -0.155 |
| CC(C)C(=C=CC[C@H](O)c1ccc(OCCO)cc1)C[C@H](O)c1cc(Cl)cc(Cl)c1O | 0.631 | -0.0017 | -0.249 | -0.492 (inactive) | 0.893 | 0.741 | 0.122 | 0.699 | -0.0061 | 0.707 | 0.927 | -1.57 | 0.437 | -0.0205 | 0.134 | -0.0125 | 0.191 | 0.205 | 0.413 | 1.44 |
| COC1(C)CN(Cc2ccccc2Br)[C@H](/C=C/c2ccccc2)[C@H](Cc2ccccc2)O1 (stereo not given in full) | -0.525 | -0.383 | -0.0981 | -0.792 (inactive) | -0.258 | -0.629 | -0.383 | -0.478 | -1.04 | -0.19 | -0.579 | -1.58 | -0.137 | -0.0755 | -0.412 | -0.176 | -0.291 | -0.169 | -0.631 | -0.0462 |
| CC(C)(C)OC(=O)CC[C@@]1(C(=O)O)N=C(c2ccc(OCCCO)cc2)O[C@@H]1c1ccccc1 | 0.492 | 0.325 | 0.824 | -0.176 (inactive) | -0.0905 | -0.126 | -0.566 | -0.294 | -0.646 | 0.253 | 1.16 | 0.344 | -0.499 | 0.357 | 0.145 | 0.0799 | 0.0611 | 0.955 | 0.117 | 1.54 |
| C=CCN1C(=O)[C@@]2(CCC(=O)OC(C)(C)C)N=C(c3ccc(OCCCO)cc3)O[C@H]2c2ccccc21 | 1.25 | 0.549 | 1 | 0.0157 (inactive) | 0.0195 | 1.13 | 0.217 | 0.792 | 0.116 | 1.4 | 1.36 | -2.97 | 0.224 | 1.47 | 0.516 | 0.065 | 0.0048 | -0.226 | 0.144 | 0.916 |
| Cc1ccc(S[C@]2(C(=O)NC(C)C)CC(=O)N(Cc3ccccc3C(F)(F)F)[C@@H]2c2ccc(CO)cc2I)cc1 | 1.29 | 0.386 | 1.09 | -1.42 (inactive) | -1.41 | -1.1 | -1.64 | -1.29 | -1.7 | 0.889 | 0.187 | -2.54 | -0.796 | -0.301 | 0.0016 | -0.13 | -0.0769 | -0.0965 | -0.0123 | 1.65 |
| CC1CC/C=C\[C@H]2OC34C=CCN(CCN5CCOCC5)C(=O)[C@H]3N(CCO)C(=O)[C@@H]4C2C(=O)O1 (stereo not given in full) | -0.778 | -0.31 | 0.293 | -0.81 (inactive) | -0.992 | -0.831 | -0.707 | -0.781 | -0.137 | 0.761 | -1.99 | -0.504 | -1.2 | -0.714 | -0.307 | -0.166 | -0.154 | -0.145 | 0.0159 | -1.02 |
| O=C1O[C@@H](c2ccccc2)[C@@H](c2ccccc2)N2[C@@H](c3ccccc3OCCO)[C@]3(C(=O)Nc4ccc(C#CCCO)cc43)[C@@H](C(=O)N3CCN(c4ncccn4)CC3)[C@H]12 | 0.879 | -0.0415 | 0.225 | -1.09 (inactive) | 0.376 | 0.649 | -0.022 | 0.315 | 0.464 | -0.055 | 1.39 | -1.71 | -0.0407 | 1.15 | 0.27 | -0.096 | -0.16 | -0.332 | 0.744 | 1.23 |
| NC(=O)N1C(=O)C2C(C1=O)C1C=C(c3ccc(CO)cc3)C2C(C2CC2)N1Cc1sc2ccccc2c1Cl (stereo not given) | 0.834 | -0.0675 | 0.102 | -0.72 (inactive) | 1.25 | 1.12 | 0.553 | 1.21 | 0.307 | -0.115 | 0.0882 | -1.39 | 1.27 | 0.867 | 0.163 | 0.272 | 0.0756 | 0.264 | 1.9 | 2.12 |
| COc1cc2c(cc1OC)CN(C(=O)[C@H]1[C@@H]3C(=O)O[C@@H](c4ccccc4)[C@@H](c4ccccc4)N3[C@@H](c3ccc(OCCO)cc3)[C@]13C(=O)Nc1ccc(C#CC4(O)CCCCCC4)cc13)CC2 | 1.09 | 1.59 | 0.623 | 0.415 (inactive) | 1.12 | 1.31 | 1.02 | 1.33 | 1.31 | 1.07 | 1.43 | -1.33 | 1.15 | 0.91 | 0.765 | -0.236 | -0.882 | 1.72 | 0.964 | 0.691 |
| CCOC(=O)C[C@H]1[C@H](OC(=O)Cc2ccc3c(c2)OCO3)[C@@H](NC(=O)C2CCCCC2)c2cc(OCCCO)ccc2N1C(=O)c1ccc2ccccc2n1 | 0.774 | 0.034 | -0.529 | -1.49 (inactive) | 1.47 | 0.72 | 0.713 | 1.18 | 1.65 | 0.0341 | 1.33 | -1.27 | 0.924 | 0.0105 | -0.896 | -0.1 | -0.164 | 0.0862 | 0.746 | 0.663 |
| O=C1O[C@@H](c2ccccc2)[C@@H](c2ccccc2)N2[C@@H](c3ccc(O)cc3)[C@]3(C(=O)Nc4ccc(C#CC5=CCCCC5)cc43)[C@@H](C(=O)N3CCN(c4ncccn4)CC3)[C@H]12 | 1.59 | -0.446 | -0.0675 | -0.339 (inactive) | 1.33 | 1.28 | 0.383 | 0.872 | 0.283 | -0.0915 | 1.17 | -1.9 | 0.333 | 1.19 | -0.581 | -0.0459 | 0.0756 | -0.14 | 0.951 | 0.862 |
| C=C(/C(=C/C[C@@H](OC(=O)c1ccncc1)c1ccc(OCCO)cc1)c1cc(C(=O)OC)ccc1OC)C(C)C | 0.596 | -0.354 | -0.338 | -0.432 (inactive) | 0.426 | 0.284 | 0.325 | 0.609 | -0.0107 | 0.309 | 1.38 | -1.88 | -0.0398 | 0.356 | -0.252 | -0.0721 | -0.138 | -0.45 | 0.637 | 0.249 |
